Cruzain Triton: blocks cruzain activity in presence of Triton detergent; P25779; purified cruzain, Z-FR-AMC fluorescence, 0.01% Triton; Potency, µM, for the others: max response, negative = inhibition, actives largely listed as inhibitors; 0.43% of 200,000 active;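 also: plate controls were neutral wells for no effect and buffer without enzyme for full effect; nearly all actives have a fitted effect of over 40% in size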
Target sequence (P25779 123-467 limits assumed): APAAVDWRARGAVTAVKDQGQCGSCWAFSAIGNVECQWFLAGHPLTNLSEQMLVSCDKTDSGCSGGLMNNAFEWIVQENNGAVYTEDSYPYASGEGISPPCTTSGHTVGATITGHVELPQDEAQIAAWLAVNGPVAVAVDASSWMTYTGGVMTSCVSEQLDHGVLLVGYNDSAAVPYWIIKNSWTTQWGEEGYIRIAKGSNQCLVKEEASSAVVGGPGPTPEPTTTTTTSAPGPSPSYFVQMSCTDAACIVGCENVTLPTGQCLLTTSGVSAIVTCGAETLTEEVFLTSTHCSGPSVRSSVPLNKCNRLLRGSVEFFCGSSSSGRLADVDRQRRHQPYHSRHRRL
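Z-FR-AMC hydrolysis (2 uM substrate) by cruzain (1.5 nM) monitored kinetically at ex 360/em 450 nm after 15 min room-temperature compound exposure; 0.01% Triton X-100, pH 5.5, 5 mM DTT.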
Cruzain noTriton: blocks cruzain activity in detergent-free assay; P25779; purified cruzain, Z-FR-AMC fluorescence, no detergent; Potency, µM, for inactives: max response, negative = inhibition, most hits filed as inhibitors; 2.3% of 200,000 active; AID 1476;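 also: plate controls were enzyme without inhibitor for no effect and buffer without enzyme for full effect; nearly all actives have a fitted effect of over 40% in size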
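Purified cruzain at 1.5 nM, pre-incubated 15 min with compound at room temperature in 100 mM sodium acetate pH 5.5, 5 mM DTT, 0.00005% Triton X-100. Reaction started with 2 uM Z-FR-AMC; AMC fluorescence increase over 60 s gives rate.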
Numbers without * were called inactive; ? = inconclusive; ! = not active in a repeat. This is a sample that favours compounds with a hit; in the whole collection about 2.6% have one here. Calls follow the shape of the dose curve; as a rule, active = well fitted curve in the direction sought with a large enough effect; inconclusive = small, poorly fitted or top-dose-only effect, or another doubt; inactive = no such curve, though single readings can be large; an effect the other way counts as inactive or inconclusive. Potency is read from the fitted curve at half-maximal effect.

SMILES	Cruzain Triton	Cruzain noTriton
c1nc[nH]n1	5.1%	-2.2%
O=C1CC(SCc2nc3ccccc3[nH]2)C(=O)N1c1cccc(Cl)c1 (stereo unspecified)	-12.1%	15.8µM*
CCOC(=O)c1c(N2C(=O)Nc3cc(Cl)c(Cl)cc3N2O)sc2c1CCCCC2	25.1µM*	13.7%
CCn1c(CCCNC(=O)c2cccs2)nc2ccccc21	3.2%	5.1%
COc1ccc(OC)c(NC(=O)c2cc(-c3ccc(C)cc3O)n[nH]2)c1	-1.7%	-24.5%
CC(/C=N/NC(=O)c1cc(-c2cccnc2)nc2c1c(C)nn2-c1ccccc1)=C\c1ccccc1	-4.4%	12.6µM*
COc1cc(NC(=S)NC(=O)c2c(OC)cccc2OC)ccc1NC(=O)c1cccs1	-6.7%	-14.5%
CCCN(CC1CC1)c1nc(C)nc(Nc2c(Cl)cc(Cl)cc2Cl)c1Cl	-1.7%	25.1µM*!
Cc1cccc(Cn2c(=O)n(CC3CCC(C(=O)N4CCOCC4)CC3)c(=O)c3sccc32)c1 (stereo unspecified)	-1.5%	13.9%
Cc1noc(C)c1-c1cc(NC2CCNCC2)ncn1	3.9%	8.0%
CC(C)C(NC(=O)OCc1ccccc1)C(=O)OCC(=O)N1CCCCC1 (stereo unspecified)	3.5%	1.3%
COc1cc(OC)cc(-c2nc3ccccc3c(=O)o2)c1	0.0%	15.8µM*
N#Cc1cccc(-c2ccc3ncnc(NCc4ccccc4)c3c2)c1	-7.3%	-9.6%
COc1ccccc1C1CC(=O)Oc2cc3c(cc21)OCO3 (stereo unspecified)	-12.1%	16.5%
Cn1c(=O)cc(OCCCC(=O)Nc2ccc(F)cc2)c2ccccc21	1.9%	?
CCC(C)C(NC(=O)OC(C)(C)C)C(=O)NC(Cc1ccccc1)C(=O)OC (stereo unspecified)	-3.3%	-9.7%
Cc1nn(-c2ccccc2)c(N2CCCC2)c1/C=C1\N=C(c2ccccc2)OC1=O	1.58µM*	0.794µM*
COC1CCC(C(=O)c2ccc3nc4c(cc3c2)CCCO4)CC1 (stereo unspecified)	-7.4%	0.6%
COc1ccc(NC(=O)CN2CCN(S(=O)(=O)c3ccc(Br)cc3)CC2)cc1	-2.4%	11.6%
FC(F)(F)c1ccccc1-c1nccc(NCc2ccccc2)n1	-2.2%	18.3%
CC(NS(=O)(=O)c1ccc2c(c1)CCN2C(=O)CCCC(=O)O)c1ccccc1 (stereo unspecified)	-2.2%	-7.8%
Cc1ccc(-c2nnc(Nc3ccc(Cl)c(Cl)c3)c3ccccc23)cc1S(=O)(=O)N(C)C	-2.8%	6.31µM*
C/C(=N\NC(=O)CNC(=O)C(c1ccccc1)c1ccccc1)c1ccccc1	4.6%	12.6µM*
CCn1c2ccccc2c2cc(NC(=O)CSc3nnc(-c4ccccc4)o3)ccc21	2.9%	20µM*
Cc1cc(/C=C2/C(=N)N3C(c4ccccc4)=CSC3=NC2=O)c(C)n1-c1ccccc1	0.6%	3.98µM*
SMILES	Cruzain Triton	Cruzain noTriton
FC(F)(F)c1cc(NC(=S)Nc2ccc3cc4ccccc4cc3c2)cc(C(F)(F)F)c1	3.2%	?
COC(=O)c1cccc(C23CC4(C2)[C@H](CN(Cc2ccc(-c5ccccc5)cc2)[C@@H]4c2ccccc2)C3c2ccccc2)c1 (stereo partly specified)	2.8%	12.6µM*
CCOc1ccc2c(c1)C(c1ccc(C)cc1)=NNC(c1ccc(OC)cc1)=N2	-2.3%	15.8µM*
COc1ccc(/C=C2/SC(=O)N(CC(O)Cn3c4ccccc4c4ccccc43)C2=O)cc1 (stereo unspecified)	-4.5%	10µM*
N#CC1=C(S)N=C(N)C(c2nc(-c3ccccc3)cs2)C12CCCCC2 (stereo unspecified)	0.5%	-0.2%
CCCCC1=CC2=C(OC(C)=O)C(=O)C(C)(OC(=O)C3CCCC3)C(=O)C2=CO1 (stereo unspecified)	3.6%	-2.1%
COc1ccc(CCNC(=O)Cn2nc(C)c3c(C)n(-c4ccc(C)cc4)nc3c2=O)c(OC)c1	-3.9%	-1.7%
CCOC(=O)C1=C(N)n2c(s/c(=C/c3ccccc3)c2=O)=C(C(=O)OCC)C1c1ccccc1 (stereo unspecified)	-1.5%	-9.3%
Cc1ccc(S(=O)(=O)c2cn(CC(=O)Nc3ccccc3)c3cc4c(cc3c2=O)OCO4)cc1	-2.5%	1µM*
CCOC(=O)c1c(C)[nH]c(CCC(=O)Nc2c(C)cccc2CC)c1C	2.8%	11.0%
O=C1N=C(N2CCN(c3ccccc3)CC2)SC1Cc1ccccc1 (stereo unspecified)	-26.2%	-7.0%
Cc1ccccc1NC(=S)/C(=C(\[O-])c1ccc(C)c([N+](=O)[O-])c1)[n+]1ccccc1	-19.8%	-21.9%
CC(=O)N1CCc2nc3sc(C(=O)c4ccc(F)cc4)c(N)c3c(C(F)(F)F)c2C1	-9.8%	?
CC(=O)c1ccc(N2CCN(c3ncnc4onc(-c5ccc(Cl)cc5)c34)CC2)cc1	-16.4%	3.16µM*
CCOc1ccc(C2C(C#N)=C(N)N3C(=C2C#N)Sc2ccccc23)cc1 (stereo unspecified)	-10.0%	?
CN(C)C(=O)[C@H]1C[C@@H]1[C@H](NC(=O)OCc1ccccc1)c1ccccc1	2.8%	-3.5%
O=C(c1ccc(Cn2c(=O)[nH]c3ccccc3c2=O)cc1)N1CCN(c2ccc(F)cc2)CC1	-6.0%	19.8%
Cc1cccc(NC(=O)c2cnc3sc(N4CCCC4)nn3c2=O)c1C	-0.7%	-1.2%
Cc1cc(C(=O)CSc2n[nH]c(-c3ccccc3F)n2)c(C)n1Cc1cccs1	-8.2%	15.8µM*
Cc1c(CC=C(Cl)Cl)c(=O)[nH]c2c(C)cccc12	0.0%	2.51µM*
Cc1cccc(NC(=O)CSc2nnc(NC(=O)CN3CCCCC3)s2)c1	-3.9%	-13.9%
CC(C)c1cc(C(N)=O)c(NC(=O)c2cccc(COc3ccc(Cl)cc3)c2)s1	-2.8%	20µM*
CC(C)c1ccc(S(=O)(=O)c2cn(CC(=O)Nc3ccc(F)cc3)c3ccccc3c2=O)cc1	-0.1%	2.9%
COc1ccc(N2CCN(CC(=O)Nc3nnc(-c4ccccc4)s3)CC2)cc1	0.6%	25.1µM*
C[N+](C)([O-])Cc1cc(-c2ccccc2)ccc1O	-0.7%	-4.8%
SMILES	Cruzain Triton	Cruzain noTriton
CCOC(=O)C(CC)Sc1nnc2c3cc(C)ccc3n(C)c2n1 (stereo unspecified)	-13.0%	?
Cc1cc[c]([Sb]2[O]C([C@H](O)[C@H](O)C(=O)O)[C@@H](CO)[O]2)cc1 (stereo partly specified)	2.6%	0.8%
Cc1cc(-c2cc(C)c(O)c(C(C)(C)C)c2)cc(C(C)(C)C)c1O	-1.4%	-0.9%
CC(C)(C)c1ccc(C(=O)Nc2ccc(NC(=O)c3ccc(Cl)c(Cl)c3)cc2)cc1	0.1%	-4.7%
Cc1cc(NC(=O)CSc2nc(-c3ccco3)cc(C(F)(F)F)n2)no1	-3.9%	20µM*
CC(C)n1cc(/C=N/NC(=O)COc2cccc3cccnc23)c2ccccc21	-5.3%	?
CCN(CC)c1ccc(C(=O)OCC(=O)Nc2cc3oc4ccccc4c3cc2OC)cc1	-16.7%	12.6µM*
CCCC1(C(=O)OC)C=C2C(=C(c3ccccc3)C(=O)C2C)CN1 (stereo unspecified)	-9.2%	-4.7%
COc1cccc(-c2csc(N3CCN(C(=S)Nc4ccccc4)CC3)n2)c1	4.3%	?
C=CCN(CC=C)S(=O)(=O)c1ccc(NC(=S)NC(=O)c2ccc(-c3ccccc3)cc2)cc1	1.1%	-8.1%
CN1C(=O)/C(=C/c2ccc3c(c2)OCO3)N=C1c1ccccc1	-11.1%	-6.9%
Cc1cccc(Nc2nc3c(S(=O)(=O)c4ccccc4)nnn3c3ccccc23)c1	-2.5%	25.1µM*
CS(=O)(=O)N1CCN(c2nc(-c3ccc(F)cc3)cs2)CC1	-2.2%	-1.4%
COc1cc2c(cc1NC(=O)C(C)N1CCN(S(=O)(=O)c3ccc(C)c(C)c3)CC1)oc1ccccc12 (stereo unspecified)	1.8%	7.94µM*
COc1ccc(CNC(=O)CCc2c(C)nn(-c3ccc(N4CCCCC4)nn3)c2C)c(OC)c1	-3.7%	-6.8%
COc1ccc(C2c3c(ccc4ccccc34)Oc3ncn4nc(Cc5ccccc5)nc4c32)cc1OC (stereo unspecified)	-1.6%	?
